# Measurements reported in PubChem BioAssay (NCATS).
# Inconclusive results are not listed. Where a call stands in place of a potency, no number is given. The source made the active and inactive calls. Unless noted, calls follow the shape of the dose curve; as a rule, active = well fitted curve in the direction sought with a large enough effect; inconclusive = small, poorly fitted or top-dose-only effect, or another doubt; inactive = no such curve, though single readings can be large; an effect the other way counts as inactive or inconclusive.
# Columns and labels:
# [1] = Counterscreen for APE1 Inhibitors: Fluorescent Dye Displacement Validation Assay (AID 1707)
# Procedure, shortened: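 Reaction mixture of 250 nM Thiazole Orange and 50 nM double-stranded abasic-site DNA was dispensed, compounds were pin-transferred, and fluorescence was read at endpoint (480 nm ex, 540 nm em). Reduced fluorescence indicated dye displacement by DNA binding.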
# [2] = target: Guanine nucleotide-binding protein G(i) subunit alpha-1 (Homo sapiens) (UniProt P63096); assay: qHTS Assay for Inhibitors of RGS12 GoLoco Motif Activity (Green Fluorophore) (AID 879);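 also: negative values mean loss of peptide binding seen as reduced polarization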
# Procedure, shortened: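 A drop in FITC polarization marked displacement of the FITC-tagged RGS12 GoLoco peptide (10 nM) from Gαi1 (50 nM). Compounds were incubated 10 min at room temperature in Tris pH 7.5 buffer containing 150 mM NaCl, 0.1 mM GDP and 0.05% NP40; unlabeled peptide titration served as control.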
# [3] = target: Muscarinic acetylcholine receptor M1 (Rattus norvegicus) (UniProt P08482); assay: qHTS Assay for Antagonists of Acetylcholine Muscarinic M1 Receptor: Kinetic Measurement of Intracellular Calcium Response (AID 943); also: potency is read from the fitted curve at half-maximal effect; nearly all actives have a fitted effect of over 75% in size
# Muscarinic acetylcholine receptor M1 (Rattus norvegicus), sequence (P08482 whole entry, looked up): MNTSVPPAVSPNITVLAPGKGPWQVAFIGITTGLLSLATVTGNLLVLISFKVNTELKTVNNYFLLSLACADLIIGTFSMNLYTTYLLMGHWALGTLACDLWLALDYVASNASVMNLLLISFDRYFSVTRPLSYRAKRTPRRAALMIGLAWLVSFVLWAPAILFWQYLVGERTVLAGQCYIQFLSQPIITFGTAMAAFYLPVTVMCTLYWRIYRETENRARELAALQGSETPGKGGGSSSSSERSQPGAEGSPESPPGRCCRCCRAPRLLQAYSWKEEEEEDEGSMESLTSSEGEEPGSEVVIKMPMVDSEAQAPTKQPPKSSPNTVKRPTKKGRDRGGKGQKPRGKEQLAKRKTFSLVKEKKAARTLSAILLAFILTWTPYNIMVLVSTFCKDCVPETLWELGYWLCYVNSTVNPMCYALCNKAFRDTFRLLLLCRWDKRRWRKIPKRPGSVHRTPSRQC
# Procedure, shortened: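 Antagonism measured as reduction of carbachol-evoked (EC80, 100 nM final) calcium flux in rat M1-CHO cells after 10 min compound exposure. Fluo-4 signal read kinetically; ratio of maximal to basal fluorescence.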
# [4] = target: Muscarinic acetylcholine receptor M1 (Rattus norvegicus) (UniProt P08482); assay: qHTS Assay for Antagonists of Acetylcholine Muscarinic M1 Receptor: Measurement of IP-One Response (AID 944); also: potency is read from the fitted curve at half-maximal effect; nearly all actives have a fitted effect of over 75% in size
# Procedure, shortened: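 IP1 accumulation measured via TR-FRET between d2-IP1 and Eu-cryptate anti-IP1 antibody after carbachol (200 nM, EC80) stimulation for 30 min; rat M1-transfected CHO cells received compound 10 min before agonist.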
# [5] = target: Pyruvate kinase (Leishmania mexicana) (UniProt Q27686); assay: qHTS Validation Assay for Inhibitors of Leishmania Mexicana Pyruvate Kinase (AID 945)
# Pyruvate kinase (Leishmania mexicana), sequence (Q27686 2-499 E452W): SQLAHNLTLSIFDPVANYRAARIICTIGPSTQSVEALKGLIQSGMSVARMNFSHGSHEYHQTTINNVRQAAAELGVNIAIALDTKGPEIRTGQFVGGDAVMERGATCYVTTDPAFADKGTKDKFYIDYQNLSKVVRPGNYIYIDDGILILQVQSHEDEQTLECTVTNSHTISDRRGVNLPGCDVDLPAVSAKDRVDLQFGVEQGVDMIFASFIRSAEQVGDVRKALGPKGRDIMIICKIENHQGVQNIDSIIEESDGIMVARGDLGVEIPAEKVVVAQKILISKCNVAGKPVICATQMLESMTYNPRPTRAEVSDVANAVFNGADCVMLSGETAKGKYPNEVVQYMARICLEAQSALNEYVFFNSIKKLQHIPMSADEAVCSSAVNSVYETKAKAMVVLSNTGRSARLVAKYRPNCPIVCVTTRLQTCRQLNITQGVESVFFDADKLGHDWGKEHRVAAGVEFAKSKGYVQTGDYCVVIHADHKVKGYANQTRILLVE
# Procedure, shortened: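 Eight-point qHTS titrations in triplicate, data normalized to DMSO neutral control. Reaction: 0.2 nM LmPYK E451W mutant, 0.5 mM PEP, 0.1 mM ADP, 7 mM MgCl2, pH 7.2, one hour at room temperature; luminescent ATP detection.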
# [6] = target: Pyruvate kinase PKM (Homo sapiens) (UniProt P14618); assay: qHTS Assay for Activators of Human Muscle Pyruvate Kinase (AID 954; active = well fitted curve in the direction sought with a large enough effect, not every such curve was filed as active)
# Procedure, shortened: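 Compound pinned into substrate mix (0.5 mM PEP, 0.1 mM ADP), then 0.1 nM PKM2 added; 1 h, RT. Stop/detection luciferase reagent added, luminescence read. Normalized to no-inhibition and no-enzyme or reference-inhibitor controls.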
# [7] = target: Alpha-galactosidase A (Homo sapiens) (UniProt P06280); assay: Counterscreen for Glucocerebrosidase Inhibitors: qHTS Assay for Human alpha-Galactosidase at pH 4.5 (AID 992)
# Procedure, shortened: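 Steps: enzyme (2 nM final), then compound across 0.7 nM to 77 uM, then 80 uM fluorogenic galactopyranoside substrate; incubate 20 min at room temperature; quench at pH 10; measure fluorescence at 365/440 nm.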
# [8] = target: alpha-glucosidase (Oryza sativa, rice) (UniProt Q653V4); assay: Counterscreen for Glucocerebrosidase Inhibitors: qHTS Assay for Rice alpha-Glucosidase at pH 5.0 (AID 997)
# Procedure, shortened: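 Endpoint fluorogenic assay at pH 5.0: compounds (0.7 nM to 77 uM) titrated against 4 nM rice enzyme and 400 uM 4-MU-alpha-glucoside for 20 min at room temperature; NaOH/glycine stop, read ex 365/em 440 nm, Hill-fitted AC50.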
# [9] = target: Ferritin light chain (Equus caballus) (UniProt P02791); assay: qHTS Validation Assay for Identification of Novel General Anesthetics (AID 2323)
# Ferritin light chain (Equus caballus), sequence (P02791 2-175 limits assumed): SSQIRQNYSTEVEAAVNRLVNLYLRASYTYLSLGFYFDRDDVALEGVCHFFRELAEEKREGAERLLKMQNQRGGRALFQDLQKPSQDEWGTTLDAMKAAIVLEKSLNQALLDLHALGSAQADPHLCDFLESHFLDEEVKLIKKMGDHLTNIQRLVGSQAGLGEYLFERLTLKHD
# Procedure, shortened: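 Apoferritin from horse spleen (10 uM) was mixed with 1-aminoanthracene at 50% saturation in PBS, then compounds were added. After 10 min at room temperature, fluorescence was read (ex 380 nm, em 535 nm) and normalized to free-probe and complex controls.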
# [10] = Cytometric Cell-Based qHTS for Inhibitors of the mTORC1 Signaling Pathway in MEF (Tsc2-/-, p53-/-) Cells (AID 2660);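 also: percent of cells above a phospho-rpS6 to PI ratio cutoff in each well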
# Procedure, shortened: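 Tsc2-/-, p53-/- MEFs (empty vector) exposed to compound 24 h at 37 C, fixed, stained with Alexa-488 anti-phospho-rpS6 Ser235/236 and propidium iodide. Acumen laser scanning; phospho-S6/PI ratio thresholded against 7.5 nM rapamycin, reported as % positive cells.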
# [11] = target: Ubiquitin carboxyl-terminal hydrolase 2 (Homo sapiens) (UniProt O75604); assay: qHTS Validation Assay for Inhibitors of Ubiquitin-specific Protease USP2a Using CHOP2 as the Reporter (AID 463106)
# Procedure, shortened: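 Readout was coupled fluorescence (Ex 485/Em 531 nm), read 60 min after adding 25 nM final Ub-CHOP2 and 25 nM reporter substrate. Beforehand, 10 nM final USP2 core had 30 min at RT with compound in pH 8.0 buffer. Curves were fitted after normalization to NEM and flagged for artifacts using time-zero reads.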
# [12] = target: DNA polymerase III PolC-type (Bacillus subtilis (strain 168)) (UniProt P13267); assay: qHTS Validation Assay for the Inhibitors of DNA Replication in Gram-Positive Bacteria (AID 485295);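 also: reconstituted holoenzyme with PolC plus beta clamp SSB and primase; PicoGreen fluorescence of double-stranded DNA made on primed circular M13 template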
# DNA polymerase III PolC-type (Bacillus subtilis (strain 168)), sequence (P13267 whole entry, looked up): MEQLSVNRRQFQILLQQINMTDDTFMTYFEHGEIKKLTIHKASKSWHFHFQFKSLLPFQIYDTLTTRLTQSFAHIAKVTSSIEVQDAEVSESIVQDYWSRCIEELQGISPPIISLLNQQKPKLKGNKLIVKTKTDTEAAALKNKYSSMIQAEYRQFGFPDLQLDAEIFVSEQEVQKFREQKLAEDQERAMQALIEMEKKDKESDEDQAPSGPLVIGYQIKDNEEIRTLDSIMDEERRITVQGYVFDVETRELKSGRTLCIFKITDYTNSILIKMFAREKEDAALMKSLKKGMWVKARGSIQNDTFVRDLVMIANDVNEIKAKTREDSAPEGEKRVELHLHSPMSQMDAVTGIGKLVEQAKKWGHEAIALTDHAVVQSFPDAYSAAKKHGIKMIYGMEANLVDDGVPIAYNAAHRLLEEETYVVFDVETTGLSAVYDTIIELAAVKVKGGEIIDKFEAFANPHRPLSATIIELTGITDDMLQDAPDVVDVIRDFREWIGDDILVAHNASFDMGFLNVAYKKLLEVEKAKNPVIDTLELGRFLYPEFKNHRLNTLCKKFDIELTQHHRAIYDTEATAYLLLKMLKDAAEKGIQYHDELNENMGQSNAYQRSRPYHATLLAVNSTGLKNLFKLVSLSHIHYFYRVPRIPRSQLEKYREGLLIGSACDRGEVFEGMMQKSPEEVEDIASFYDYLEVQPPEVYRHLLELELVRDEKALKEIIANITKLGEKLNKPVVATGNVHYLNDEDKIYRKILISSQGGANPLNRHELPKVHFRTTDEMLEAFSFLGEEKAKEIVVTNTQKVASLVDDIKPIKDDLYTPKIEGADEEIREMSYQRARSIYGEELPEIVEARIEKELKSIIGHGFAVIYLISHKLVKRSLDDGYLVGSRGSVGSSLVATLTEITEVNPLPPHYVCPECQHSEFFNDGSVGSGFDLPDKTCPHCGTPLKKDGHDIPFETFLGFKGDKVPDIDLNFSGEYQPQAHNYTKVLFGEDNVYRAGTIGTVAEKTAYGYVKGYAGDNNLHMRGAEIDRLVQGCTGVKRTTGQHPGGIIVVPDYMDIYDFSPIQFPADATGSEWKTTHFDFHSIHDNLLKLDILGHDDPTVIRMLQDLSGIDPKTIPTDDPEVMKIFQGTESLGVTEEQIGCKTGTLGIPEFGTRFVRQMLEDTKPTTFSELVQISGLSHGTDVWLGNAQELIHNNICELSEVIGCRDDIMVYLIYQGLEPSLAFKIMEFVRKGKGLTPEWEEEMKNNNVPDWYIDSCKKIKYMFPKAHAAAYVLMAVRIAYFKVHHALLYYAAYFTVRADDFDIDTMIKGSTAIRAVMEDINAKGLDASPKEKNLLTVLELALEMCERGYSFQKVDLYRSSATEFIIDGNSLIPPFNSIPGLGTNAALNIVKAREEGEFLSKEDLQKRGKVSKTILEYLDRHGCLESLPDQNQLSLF
# Procedure, shortened: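 Primed replication of single-stranded M13Gori by a four-protein B. subtilis holoenzyme is measured at room temperature. Double-stranded product is quantified by PicoGreen fluorescence after an EDTA stop; inhibition is scaled between DMSO and EDTA controls.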
# [13] = target: Tumor susceptibility gene 101 protein (Homo sapiens) (UniProt Q99816); assay: qHTS Validation Assay for Iinhibitors of HIV-1 Budding by Blocking the Interaction of PTAP/TSG101 (AID 485342; calls by dose curve)
# Tumor susceptibility gene 101 protein (Homo sapiens), sequence (Q99816 whole entry, looked up, the tested form may be a part): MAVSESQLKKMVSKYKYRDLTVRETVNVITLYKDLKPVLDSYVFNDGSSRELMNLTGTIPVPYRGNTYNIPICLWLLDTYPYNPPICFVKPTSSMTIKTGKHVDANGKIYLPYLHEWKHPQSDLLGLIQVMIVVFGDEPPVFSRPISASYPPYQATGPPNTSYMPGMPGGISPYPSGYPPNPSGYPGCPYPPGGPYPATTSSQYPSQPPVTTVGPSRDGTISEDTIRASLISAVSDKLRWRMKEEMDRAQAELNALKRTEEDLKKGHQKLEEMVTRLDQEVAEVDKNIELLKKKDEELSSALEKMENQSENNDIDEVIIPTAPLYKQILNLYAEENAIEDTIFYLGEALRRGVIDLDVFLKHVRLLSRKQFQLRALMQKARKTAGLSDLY
# Procedure, shortened: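 Fluorescence anisotropy measured PTAP-Tsg101 interaction. Final concentrations were 10 uM protein domain and 50 nM labeled peptide, equilibrated 20 min at room temperature.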
# [14] = qHTS Validation Assay to Find Inhibitors of Chronic Active B-Cell Receptor Signaling (AID 485345; active = well fitted curve in the direction sought with a large enough effect in the main read-out, with a control signal flat, not every such curve was filed as active)
# Procedure, shortened: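 Read-out: ratio of filter-corrected green (IkappaBalpha fusion) to red (native) luciferase signal in doxycycline-induced TMD8 cells after 4 h at 37C. Titration spanned 46 uM–3 nM; Data were normalised to basal cells and 10 uM MG-132 wells.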
# [15] = target: Beta-2 adrenergic receptor (Homo sapiens) (UniProt P07550); assay: qHTS validation assay of beta-arrestin-biased ligands of beta2-adrenergic receptor (AID 485366)
# Beta-2 adrenergic receptor (Homo sapiens), sequence (P07550 whole entry, looked up): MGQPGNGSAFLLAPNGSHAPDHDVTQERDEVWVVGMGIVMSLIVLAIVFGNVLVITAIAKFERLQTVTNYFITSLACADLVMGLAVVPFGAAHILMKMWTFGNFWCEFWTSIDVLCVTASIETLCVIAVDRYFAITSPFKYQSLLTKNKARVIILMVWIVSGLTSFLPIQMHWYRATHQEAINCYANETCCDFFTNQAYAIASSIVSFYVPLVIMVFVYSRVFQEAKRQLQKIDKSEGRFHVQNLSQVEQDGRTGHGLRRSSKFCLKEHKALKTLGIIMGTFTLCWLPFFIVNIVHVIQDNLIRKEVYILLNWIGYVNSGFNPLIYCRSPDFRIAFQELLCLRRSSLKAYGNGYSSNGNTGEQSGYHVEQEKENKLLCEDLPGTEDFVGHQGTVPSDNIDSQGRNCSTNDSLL
# Procedure, shortened: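 qHTS, Tango cells, 1500 cells/well, DMEM + 1% FBS. Cpd 18 hr at 37 degrees C. Luciferin/ATP/CoA detection mix, 15 min RT, luminescence read. %Activity from corrected signal; CRC fit, curve class.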
# [16] = target: ATP-dependent 6-phosphofructokinase (Trypanosoma brucei brucei) (UniProt O15648); assay: qHTS Validation Assay to Find Inhibitors of T. brucei phosphofructokinase (AID 485368); conditions: T. brucei PFK enzyme assay, qHTS 7-point titration; at 57.5 µM (top of the series)
# Procedure, shortened: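 Luminescent ADP detection measures PFK turnover of fructose-6-phosphate (0.5 mM) with ATP (0.1 mM) at pH 8.0. Reaction runs 45 min at room temperature with 1.25 nM enzyme; inhibitors tested as titrations up to 57 uM.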
# [17] = target: Cytochrome P450 2C9 (Homo sapiens) (UniProt P11712); assay: qHTS for inhibitors of CYP2C9 against the NCATS DSHEA and TCM libraries (AID 1919973);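 also: luminogenic pro-luciferin CYP2C9 substrate turned into luciferin with NADPH regeneration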
# Cytochrome P450 2C9 (Homo sapiens), sequence (P11712 whole entry, looked up, canonical isoform): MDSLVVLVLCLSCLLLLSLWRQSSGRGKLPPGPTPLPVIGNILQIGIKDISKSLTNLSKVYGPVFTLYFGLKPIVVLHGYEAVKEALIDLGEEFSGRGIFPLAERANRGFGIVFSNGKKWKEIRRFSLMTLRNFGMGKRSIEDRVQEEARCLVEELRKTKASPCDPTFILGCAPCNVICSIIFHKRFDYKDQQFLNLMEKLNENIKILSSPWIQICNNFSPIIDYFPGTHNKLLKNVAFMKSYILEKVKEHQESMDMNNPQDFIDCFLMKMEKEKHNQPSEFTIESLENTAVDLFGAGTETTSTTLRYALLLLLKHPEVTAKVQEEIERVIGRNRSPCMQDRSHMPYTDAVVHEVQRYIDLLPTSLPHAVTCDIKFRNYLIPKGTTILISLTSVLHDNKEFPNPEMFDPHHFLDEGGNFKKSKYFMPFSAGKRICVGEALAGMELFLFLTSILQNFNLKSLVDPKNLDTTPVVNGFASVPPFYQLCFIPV
# Procedure, shortened: (§1)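 Each CYP isoform and its pro-luciferin substrate, at isoform-specific final concentrations, were preincubated 15 min at RT with substances. NADPH regeneration solution (1x) started a 30-45 min reaction, and P450-Glo luminescence was read.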
# [18] = target: Cytochrome P450 2C19 (Homo sapiens) (UniProt P33261); assay: qHTS for inhibitors of CYP2C19 against the NCATS DSHEA and TCM libraries (AID 1919974);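 also: luminescence from luciferin released by CYP2C19 oxidation of a pro-luciferin substrate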; also: potency is read from the fitted curve at half-maximal effect
# Cytochrome P450 2C19 (Homo sapiens), sequence (P33261 whole entry, looked up): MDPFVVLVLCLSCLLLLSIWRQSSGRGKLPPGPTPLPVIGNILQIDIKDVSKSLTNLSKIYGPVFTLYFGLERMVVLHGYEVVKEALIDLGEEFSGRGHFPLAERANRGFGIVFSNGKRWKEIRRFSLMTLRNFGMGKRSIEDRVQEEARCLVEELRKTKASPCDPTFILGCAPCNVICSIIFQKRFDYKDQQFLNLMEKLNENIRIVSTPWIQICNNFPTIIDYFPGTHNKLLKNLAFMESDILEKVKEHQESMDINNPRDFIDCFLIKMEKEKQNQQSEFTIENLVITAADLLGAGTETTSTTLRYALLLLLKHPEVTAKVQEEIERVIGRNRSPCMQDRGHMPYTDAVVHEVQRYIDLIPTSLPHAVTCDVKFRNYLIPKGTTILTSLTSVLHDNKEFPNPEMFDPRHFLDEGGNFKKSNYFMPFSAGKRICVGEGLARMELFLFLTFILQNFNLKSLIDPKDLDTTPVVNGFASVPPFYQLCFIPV
# Procedure, shortened: as §1
# [19] = Viability counterscreen for antagonist of constitutive androstane receptor (CAR) against the NCATS DSHEA and TCM libraries (AID 1794837);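 also: compound exposure lasted 24 h before viability reading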
# Procedure, shortened: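 Fluorescence from CellTiter-Fluor reports live-cell protease activity in HepG2-CYP2B6-hCAR cells treated for 24 h with substances alongside 48 uM CITCO.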
# [20] = target: Cytochrome P450 2D6 (Homo sapiens) (UniProt P10635); assay: qHTS for inhibitors of CYP2D6 against the NCATS DSHEA and TCM libraries (AID 1919972); also: potency is read from the fitted curve at half-maximal effect
# Cytochrome P450 2D6 (Homo sapiens), sequence (P10635 whole entry, looked up): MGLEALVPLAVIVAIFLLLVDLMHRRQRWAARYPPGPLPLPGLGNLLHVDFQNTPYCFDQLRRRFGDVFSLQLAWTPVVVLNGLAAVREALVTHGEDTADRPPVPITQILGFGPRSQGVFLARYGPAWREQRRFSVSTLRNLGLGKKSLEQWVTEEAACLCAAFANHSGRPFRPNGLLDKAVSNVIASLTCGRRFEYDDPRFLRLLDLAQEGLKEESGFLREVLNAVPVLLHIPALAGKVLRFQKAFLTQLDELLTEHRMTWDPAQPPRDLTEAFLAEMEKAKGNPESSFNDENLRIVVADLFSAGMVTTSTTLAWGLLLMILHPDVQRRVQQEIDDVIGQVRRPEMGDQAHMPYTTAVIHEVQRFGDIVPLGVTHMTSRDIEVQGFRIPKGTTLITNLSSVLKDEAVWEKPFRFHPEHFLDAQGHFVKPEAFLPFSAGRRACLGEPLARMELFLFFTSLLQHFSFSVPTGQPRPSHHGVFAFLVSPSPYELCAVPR
# Procedure, shortened: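 CYP2D6 enzyme with pro-luciferin substrate in manufacturer buffer (typically 100 mM KPO4), preincubated 15 min RT with substances (most at 19.5 nM upward); NADPH regeneration system (1x) started 30–45 min RT reaction; P450-Glo luminescence read after 30 min; quinidine as intraplate control.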
compound,measurement,setting,value
C/C=C(/C)C(=O)O[C@H]1C(C)=C2C([C@@H]1OC(=O)CCCCCCC)[C@@](C)(OC(C)=O)C[C@@H](OC(=O)CCC)[C@@]1(O)[C@H]2OC(=O)[C@@]1(C)O (some centres undefined),outcome,[1],inactive
CCCCN1C2CCC1CC(OC(c1ccc(F)cc1)c1ccc(F)cc1)C2 (centres undefined),outcome,[2],inactive
same,Potency,[3],0.398 µM (active)
same,Potency,[4],2.24 µM (active)
same,Potency,[5],inactive
same,outcome,[6],inactive
same,outcome,[7],inactive
same,outcome,[8],inactive
COc1ccc2c3c1O[C@H]1C(=O)CC[C@@]4(O)C(C2)N(CC2CC2)CCC314 (some centres undefined),Potency,[9],inactive
C[C@H]1C2Cc3ccc(O)cc3[C@]1(C)CCN2CC1CC1,outcome,[10],inactive
same,outcome,[11],inactive
same,outcome,[12],inactive
same,outcome,[13],inactive
same,outcome,[14],inactive
same,outcome,[15],inactive
same,outcome,[16],inactive
O=S(=O)(O)O,Potency,[17],inactive
same,Potency,[18],inactive
COc1cc2c(cc1O)CC1NCCc3cc(OC)c(OC)c-2c31 (centres undefined),outcome,[19],inactive
same,Potency,[20],6.31 µM (active)
COC1=CC(=O)OC(CCc2ccccc2)C1 (centres undefined),outcome,[19],inactive
same,Potency,[20],inactive
same,Potency,[17],inactive
same,Potency,[18],14.1 µM (active)
